MIN6 prolif: MIN6 beta-cell proliferation induction | MIN6 cells proliferation, ATPlite luminescence, 48 h; cells starved in 0.2% serum; 100% = growth in 10% serum | AID 2380 | hit rate 0.29% among 330,000 | proliferation, % at 10 µM;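 active means compounds whose signal lies at least 3.5 SD above the mean of all wells on their plate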
RAD52 anneal inh: inhibitors of human RAD52 DNA annealing | inhibition, % at 18.7 µM | recombinant RAD52 DNA annealing, FRET fluorescence | hit rate 0.46% among 360,000 | AID 651710 | P43351;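 active means every replicate showing at least 50% inhibition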
Target sequence (P43351 whole entry, looked up): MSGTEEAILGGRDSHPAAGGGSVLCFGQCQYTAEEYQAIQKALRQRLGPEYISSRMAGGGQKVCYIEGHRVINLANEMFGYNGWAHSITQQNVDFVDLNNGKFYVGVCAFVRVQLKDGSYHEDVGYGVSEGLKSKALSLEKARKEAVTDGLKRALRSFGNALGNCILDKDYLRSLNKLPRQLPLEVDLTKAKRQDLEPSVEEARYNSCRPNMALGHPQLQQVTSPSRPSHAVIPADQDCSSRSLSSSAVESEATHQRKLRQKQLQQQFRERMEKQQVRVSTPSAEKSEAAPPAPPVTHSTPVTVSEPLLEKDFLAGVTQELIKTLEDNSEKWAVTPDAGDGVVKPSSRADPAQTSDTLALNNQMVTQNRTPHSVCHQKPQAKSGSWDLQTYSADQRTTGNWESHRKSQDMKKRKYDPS
FID counter: fluorescent intercalator displacement, NS3 helicase counter-screen | DNA fluorescent intercalator displacement, fluorescence | inhibition, % at 7.9 µM | hit rate 0.17% among 290,000 | AID 1845; in the data active means inhibition above about 37%;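 further: higher means more ethidium bromide displaced from hairpin DNA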
PREPL inhibitor: inhibitors of human prolyl oligopeptidase-like enzyme PREPL; hit rate 0.68% among 320,000; recombinant PREPL, fluorescence polarization activity-based probe; Q4J6C6; AID 2751; inhibition, % at 5.96 µM
UBC13 inh: inhibitors of human UBC13 polyubiquitin chain formation | inhibition, % at 20 µM | P61088 | AID 485273 | TR-FRET | hit rate 0.47% among 330,000; in the data active means inhibition above about 45%, passing the limit was not always enough
Target sequence (P61088 whole entry, looked up): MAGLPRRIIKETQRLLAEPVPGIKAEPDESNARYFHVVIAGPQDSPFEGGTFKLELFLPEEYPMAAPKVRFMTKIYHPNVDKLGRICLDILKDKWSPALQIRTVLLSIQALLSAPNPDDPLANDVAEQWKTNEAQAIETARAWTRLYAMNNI
RAD54 branch: RAD54 (human) branch migration inhibition; RAD54 Holliday junction branch migration, FAM/BHQ fluorescence; inhibition, % at 10.4 µM; hit rate 0.14% among 360,000; AID 602329;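 active means mean normalized replicate activity at least 40 and at least half of replicates scoring 40 or more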;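 further: inhibitors cause a drop in the FAM fluorescence signal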
PREPL inh cf: confirmation of human PREPL enzyme inhibitors; shares compounds with PREPL inhibitor; recombinant PREPL, fluorescence polarization activity probe; hit rate 67% among 2,000; inhibition, % at 5.96 µM
Hits are given with their value; – = inactive; · = no result given. Shown are actives, neighbours in structure and some others; about 1.3% of the full set was active somewhere. Unless noted, no stated cut-off is given here; in the data, active means inhibition above about 43%; inactive means the rest.

SMILES	MIN6 prolif	RAD52 anneal inh	FID counter	PREPL inhibitor	UBC13 inh	RAD54 branch	PREPL inh cf
O=[N+]([O-])c1ccccc1S(=O)(=O)N1CCN(Cc2ccc(OCCO)cc2)CC1	·	–	·	·	·	–	·
COc1ccc(S(=O)(=O)Nc2ccc3c(c2)C(=O)N([C@H](C)CO)C[C@@H](C)[C@@H](CN(C)C(=O)C2CCCCC2)OCCCC[C@H](C)O3)cc1	·	–	·	·	·	–	·
CCOC(=O)c1c(NC(=O)CSc2cccc[n+]2[O-])sc(C(=O)Nc2ccccc2)c1C	–	–	–	–	–	·	·
O=C(C1=C[C@@H](c2ccc(C(F)(F)F)cc2)C[C@@H](OCc2ccc(CO)cc2)O1)N1CCN(Cc2ccccc2)CC1	–	–	–	52	–	–	57
CCOC(=O)c1ccc(NC(=O)/C=C/c2cccs2)cc1	–	–	–	–	–	·	·
CC(C)=C1SC(N2CCN(c3ccc(C)cc3)CC2)=NC1=O	–	·	–	49.6	–	–	45.4
CCOC(=O)CSc1nc2cc(C(=O)NCC3CCCO3)ccc2c(=O)n1Cc1ccco1 (stereo not given)	–	·	–	–	–	–	·
COc1ccc(NC(=O)N(C)C[C@H]2Oc3cc(-c4cccc(C(=O)N(C)C)c4)ccc3S(=O)(=O)N([C@H](C)CO)C[C@H]2C)cc1	·	–	·	·	·	–	·
c1cncc(N=c2scc(-c3cccc4ccccc34)n2CCCn2ccnc2)c1	–	·	–	53	–	·	54
COCCn1c(=N)c(C(=O)NCCc2ccccc2)cc2c(=O)n3cccc(C)c3nc21	–	·	–	–	–	·	·
COc1ccc(N2CCN(C(=O)CN3C(=O)NC(C)(c4ccc5ccccc5c4)C3=O)CC2)cc1 (stereo not given)	–	–	·	57	–	–	53
Cc1noc(C)c1NC(=O)N(C)C[C@@H]1OCCCC[C@@H](C)Oc2ccc(NC(=O)Nc3ccccc3)cc2C(=O)N([C@@H](C)CO)C[C@@H]1C	·	·	·	·	·	–	·
Oc1c(CN2CCCCC2)cc(COCc2ccccc2)c2cccnc12	–	·	–	56	–	–	84
C=CCn1cc(/C=N/Nc2nc3ccccc3[nH]2)c2ccccc21	–	–	–	44.6	–	·	49.9
COc1ccc(C(CCNCc2ccc(N(C)C)cc2)c2ccccc2)cc1 (stereo not given)	–	–	–	54	–	–	64
Cn1c(=O)[nH]c(=O)c2c1nc(CN1CCN(c3cccc(Cl)c3)CC1)n2CCN1CCOCC1	–	·	–	46	–	–	–
CCC(CO)Oc1cc(NCc2ccc(Cl)cc2)c2ncn(C(C)C)c2c1 (stereo not given)	–	–	·	48	–	–	–
CO[C@@H]1CC[C@H]2CCN(C)C(=O)C[C@H](c3ccccc3)CN(C)C(=O)c3cc(C#N)ccc3OC[C@@H]1O2	·	–	·	·	·	–	·
COc1ccc(/C=N/N=C/c2ccc(OC)c(OC)c2)cc1OC	–	·	–	–	–	–	·
C[C@H](CO)N1C[C@H](C)[C@@H](CN(C)Cc2cccnc2)Oc2ncc(C#CC3(O)CCCC3)cc2C1=O	·	–	·	·	·	–	·
C[C@@H]1CN([C@@H](C)CO)C(=O)c2cccc(NC(=O)CCCCCC(=O)Nc3ccccc3N)c2O[C@H]1CN(C)C(=O)Nc1ccc(F)cc1	·	–	·	·	·	·	·
COc1cccc(N2CCN(c3ncnc4c3[nH]c3ccc(F)cc34)CC2C)c1 (stereo not given)	–	·	–	49	–	–	47
COc1ccc2c(CC(=O)Nc3ccc(N4CCOCC4)cc3)coc2c1	–	–	–	54	–	·	60
Cn1c(NN)nc2ccccc2c1=O	–	–	–	45	–	·	–
COc1ccc(-n2nc3c(N4CCC(C(=O)NCCc5ccccc5C)CC4)nnc(C)c3c2C)cc1	–	·	–	52	–	–	–
SMILES	MIN6 prolif	RAD52 anneal inh	FID counter	PREPL inhibitor	UBC13 inh	RAD54 branch	PREPL inh cf
C[C@@H]1CN([C@H](C)CO)C(=O)c2cc(NC(=O)C3CCCCC3)ccc2O[C@@H](C)CCCCO[C@@H]1CN(C)C(=O)Cc1ccccc1	·	·	·	·	·	–	·
O=S(=O)(c1ccc(-c2csc(=Nc3ccccc3)n2CCCN2CCOCC2)cc1)N1CCOCC1	–	·	–	44	–	–	52
O=C(C1=C[C@H](c2ccc(C(F)(F)F)cc2)C[C@H](OCc2ccc(CO)cc2)O1)N1CCCC1	·	–	·	·	·	–	·
CN1CCN(c2ncnc3c2sc2nc(N4CCOCC4)c4c(c23)CCC4)CC1	·	·	–	·	·	·	·
Cc1noc(C)c1S(=O)(=O)Nc1ccc2c(c1)C(=O)N([C@H](C)CO)C[C@H](C)[C@@H](CN(C)C(=O)Nc1ccc(C(F)(F)F)cc1)O2	–	–	·	55	–	–	50
CCOC(=O)c1ccc(S(=O)(=O)N2CCC(C(=O)OCC)CC2)cc1	–	–	–	–	–	–	·
CCOc1cc(/C=C2/SC(=S)N(CC(=O)O)C2=O)ccc1OC(=O)c1cccs1	–	–	–	65	–	–	67
CO[C@H]1CN(C)C(=O)c2ccc(NC(=O)NC(C)C)cc2OC[C@H](C)N(C(=O)CC2CC2)C[C@H]1C	·	–	·	·	·	–	·
COc1ccc(NC(=O)N(C)C[C@@H]2OCCCC[C@H](C)Oc3ccc(NC(=O)CCCN(C)C)cc3C(=O)N([C@H](C)CO)C[C@@H]2C)cc1	·	–	·	·	·	–	·
O=C(CCn1c(=O)oc2cc(Cl)ccc21)Nc1ccc(N2CCOCC2)cc1	–	–	–	49	–	–	49
CC(C)=C1SC(N2CCOCC2)=NC1=O	–	·	–	–	–	–	·
CCOc1cc(/C=C2/C(=N)N3C(=NC2=O)SN=C3S(C)(=O)=O)ccc1OS(=O)(=O)c1ccccc1	–	·	–	–	–	–	·
C[C@H]1CN([C@@H](C)CO)C(=O)c2cccc(NC(=O)c3cnccn3)c2O[C@H]1CN(C)Cc1ccc2c(c1)OCO2	·	–	·	·	·	–	·
O=C(Nc1ccccc1)N1CCCCN2[C@H](C1)[C@H](c1ccc(-c3ccccc3F)cc1)[C@@H]2CO	·	–	·	·	·	–	·
CCN1C(=O)[C@H]2[C@@H](c3ccc(-c4ccc(F)cc4)cc3)N3CCCC[C@@]3(C(=O)OC)[C@H]2C1=O	–	–	·	45	–	–	–
Cc1ccc(-c2csc(=Nc3cccnc3)n2CCCN2CCCC2=O)cc1C	–	·	–	49	–	·	54
CC(C)(C)c1ccc(C(=O)N2CCNCC2)cc1	–	·	–	–	–	–	·
COc1cc(C2CC(=O)Oc3c(C(CCN4CCCC(C)C4)c4ccc(N(C)C)cc4)c(OC)cc(OC)c32)cc(OC)c1OC (stereo not given)	–	–	·	46.3	–	–	52.0
C/C(=N\Nc1nc2ccccc2[nH]1)c1ccc2c(c1)OCO2	–	–	–	47	–	–	44
CCOc1cc(/C=C2\C(=N)N3N=C(N4CCCCC4)SC3=NC2=O)ccc1OC(=O)c1ccco1	–	–	–	51	–	–	59
O=C(CSc1nnc(CNC(=O)c2cccs2)o1)Nc1cccc(F)c1	–	–	–	–	–	–	·
CCCCCNc1nc(N2CCCC2)c2c(c1C#N)CCN(C)C2	–	·	–	54.6	–	–	56.8
CO[C@H]1CN(C)C(=O)c2cc(NC(=O)C3CC3)ccc2OC[C@H](C)N(CC2CCOCC2)C[C@@H]1C	·	–	·	·	·	–	·
